# Screens (PubChem)
# JMJD2A Tudor inh: blocks the human JMJD2A Tudor domain; O75164; AlphaScreen JMJD2A-Tudor / H3K4me3 peptide binding; Potency, µM (top dose mostly 114 µM), for the others: at the top dose activity change, negative = inhibition, usual class: inhibitors; actives 4.4% (n = 390,000); AID 504339; further: on the % scale 0 is the no-effect control and ±100 the full control effect; nearly all actives have a fitted effect of over 50% in size
# BAZ2B block: inhibitors of human BAZ2B bromodomain; Q9UIF8; AlphaScreen BAZ2B-H3K14Ac peptide displacement; Potency, µM (series often up to 114 µM), for inactives: at the top dose activity change, negative = inhibition, hits mostly inhibitors; actives 4.4% (n = 360,000); AID 504333; further: on the % scale 0 is the no-effect control and ±100 the full control effect; nearly all actives have a fitted effect of over 60% in size
#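 BAZ2B (50 nM) with biotin-H3(5-23)K14Ac peptide (50 nM) in PBS pH 7.4, 0.01% Tween-20, preformed 30 min, then compound 30 min at room temperature; top concentration 110uM. AlphaScreen streptavidin donor/nickel chelate acceptor beads (10 ug/mL final), 20 min dark, signal read.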
# G9a inh: G9a (human) methyltransferase inhibition; G9a H3K9 monomethylation, AlphaScreen, 2 h; Q96KQ7; AID 504332; actives 8.8% (n = 350,000); Potency, µM (top dose mostly 102 µM), without a hit: at the top dose activity, negative = inhibition, actives largely listed as inhibitors; further: on the % scale 0 is the no-effect control and ±100 the full control effect; nearly all actives have a fitted effect of over 75% in size
# Target sequence (Q96KQ7 913-1193 limits assumed): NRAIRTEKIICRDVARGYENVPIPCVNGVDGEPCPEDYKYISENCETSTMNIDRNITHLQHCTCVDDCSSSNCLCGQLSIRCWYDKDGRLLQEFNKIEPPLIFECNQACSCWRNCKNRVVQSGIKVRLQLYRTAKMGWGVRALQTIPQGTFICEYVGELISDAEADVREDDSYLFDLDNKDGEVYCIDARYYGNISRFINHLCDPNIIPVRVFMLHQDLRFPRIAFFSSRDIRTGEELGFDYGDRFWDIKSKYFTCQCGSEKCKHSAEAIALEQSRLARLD
#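 Quantitative HTS format: methyltransferase activity on a biotin-tagged H3K9 peptide is measured by AlphaScreen, using a rabbit anti-monomethyl-H3K9 antibody with streptavidin donor and anti-IgG acceptor beads. Final levels are 20 nM enzyme, 500 nM peptide, 20 uM SAM; 2 h RT.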
# HP1b chromo inh: inhibitors of HP1-beta chromodomain binding to methylated histone tails; AID 540317; Potency, µM (highest dose often 114 µM), without a hit: at the top dose activity change, negative = inhibition, actives largely listed as inhibitors; actives 0.56% (n = 390,000); AlphaScreen HP1-beta / biotin-H3K9me3 peptide binding; P83916; further: nearly all actives have a fitted effect of over 70% in size
# Target sequence (P83916 whole entry, looked up): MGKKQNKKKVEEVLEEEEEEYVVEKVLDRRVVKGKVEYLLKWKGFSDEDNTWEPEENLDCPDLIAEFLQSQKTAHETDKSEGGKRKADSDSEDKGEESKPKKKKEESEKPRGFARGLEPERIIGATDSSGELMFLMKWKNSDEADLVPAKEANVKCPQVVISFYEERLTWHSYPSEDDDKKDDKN
#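 Compound inhibition of the preformed complex between 50 nM HP1-beta and 50 nM biotinylated H3K9me3 peptide was read by AlphaScreen. Buffer was PBS pH 7.4 with 0.01% Tween-20. Incubations ran 30 min at room temperature, with 10 ug/mL donor/acceptor beads.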
# L3MBTL1 block: inhibitors of human L3MBTL1; AlphaScreen L3MBTL1–H3K9me1 peptide binding; Potency, µM (highest dose often 57.1 µM), for inactives: at the highest dose activity, negative = inhibition, hits mostly inhibitors; actives 0.66% (n = 230,000); further: on the % scale 0 is the no-effect control and ±100 the full control effect; nearly all actives have a fitted effect of over 60% in size
#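 L3MBTL1 (50 nM) pre-complexed 30 min with biotinylated H3(1-15)K9me1 peptide (75 nM), then compounds added for 30 min at room temperature; AlphaScreen streptavidin donor/nickel chelate acceptor beads (10 ug/mL final) read after 30 min dark incubation.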
# Starred values were filed as active, the others as inactive; ? = inconclusive; nt = no result given; ! = not active in a repeat; [ ] = dose if it differs, or a comment. Shown are actives, neighbours in structure and some others; about 11% of the full set was active somewhere. The call rests on the fitted dose curve; in most records, active means well fitted inhibition curve with a large enough effect; inconclusive means small, poorly fitted or top-dose-only effect; inactive means no such curve, though single readings can be large or run the other way. Potency means the concentration at half of the fitted maximal effect.
SMILES,JMJD2A Tudor inh,BAZ2B block,G9a inh,HP1b chromo inh,L3MBTL1 block
c1ccc(-c2nc3ccccc3[nH]2)cc1,-8%,3%,-3%[12.7 µM],35%,nt
C=CCOc1ccccc1/C=c1\sc2nc(=O)c(C)nn2c1=O,?,?,?,-7%,?
CC1(C)CC(NNCCC#N)=CC(=[N+]2CCCC2)C1,-14%[11.4 µM],-27%,40µM*,-5%,nt
COc1ccc(C2C(C(=O)OC(C)C)=C(C)N=c3s/c(=C\c4cccs4)c(=O)n32)cc1 (stereo unspecified),-30%,?,-12%,-5%,1%
COCCn1c(C)cc(O)c(C(c2ccccc2F)N2CCN(c3ccccc3)CC2)c1=O (stereo unspecified),-3%,-2%,?,36%[57 µM],nt
Cc1cc(C)cc(NC(=O)CSc2nc3c([nH]c4ccccc43)c(=O)n2-c2ccc(F)cc2)c1,-6%,19%,-19%[59 µM],34%[57 µM],nt
COc1ccc(N2CC(NC(=O)C(=O)c3c[nH]c4ccccc34)CC2=O)cc1 (stereo unspecified),5%,4%,5%[59 µM],30%,nt
COc1ccc(NC(=O)COC(=O)CCNC(=O)c2ccco2)cc1Cl,11%,nt,nt,51%,-6%
CN(CCO)c1ccc(C(C(=O)c2ccccc2)c2ccc(N(C)CCO)cc2)cc1,45µM*,45µM*,4%[2.33 µM],?,?
CCN(CC)C(=O)C1CCCN(Cc2sccc2C)C1 (stereo unspecified),3.5µM*,28µM*,32µM*,?,nt
CCn1c(-c2sc(-c3ccccc3)nc2C)n[nH]c1=S,18µM*,-8%,-128%[59 µM],-6%,10%
CCOc1ccc(NC(=O)Cn2cc(C(=O)c3ccc(CC)cc3)c(=O)c3cc(C)ccc32)cc1,-13%,?,?,25%,nt
CC1CC(C)(C)NC(=S)O1 (stereo unspecified),-8%,-7%,79µM*!,2%,-3%
CCN(C(=O)COC(=O)c1cc(C)n(-c2ccc(F)cc2)c1C)C1CCS(=O)(=O)C1 (stereo unspecified),-35%,?,50µM*,1%,-24%
Cc1ccc(C2=CC(c3ccccc3F)n3c(nc4ccccc43)N2)cc1C (stereo unspecified),13%,15%,?,79%,nt
CC(/C=C1\SC(=S)N(NS(=O)(=O)c2ccc(C)cc2)C1=O)=C\c1ccccc1,56µM*,35µM*,10µM*,-24%,-16%
CCCCn1c(=O)c2c(nc3n2CCCN3Cc2ccccc2)n(C)c1=O,-31%,-28%,?,-10%,nt
Cc1ccc(C(=O)N(Cc2ccc(N(C)C)cc2)Cc2ccco2)cc1,40µM*,35µM*,14µM*,?,nt
COc1cc(OC)cc(C(=O)NC(=S)Nc2ccc3oc(=O)ccc3c2)c1,?,-5%,8%,-5%,nt
CCCc1nc2c(C)ccc(C)c2c(N)c1CC,2.8µM*,-28%,?,?,-6%
COc1ccc2[nH]c(=O)c(CN(CCN3CCCC3)C(=O)Nc3ccccc3Cl)cc2c1,-23%,-5%,50µM*,11%,0%
COc1ccc(CCNC(=O)c2ccc(OCC(=O)N3CCOCC3)c(OC)c2)cc1OC,-1%,11%,nt,24%,nt
COc1cccc(CNC(=O)c2ccc(NC(=O)N3CCCCc4ccccc43)cc2)c1OC,2%,-3%,15%[59 µM],65%,nt
CN(CC(=O)Nc1cccc(F)c1)CC(=O)Nc1ccccc1-c1ccccc1,-19%,nt,nt,39%,4%
CCN(CC)CCN1C(=O)C(=O)/C(=C(/O)c2ccc(OC)cc2)C1c1ccco1 (stereo unspecified),-16%,3%,40µM*,30%,2%
SMILES,JMJD2A Tudor inh,BAZ2B block,G9a inh,HP1b chromo inh,L3MBTL1 block
O=C(NCC1CCN(Cc2cccc(F)c2)CC1)c1cc2ccc3cccnc3c2[nH]1,-5%,5%[57.1 µM],-40%[59 µM],14%,nt
CCOc1ccc(CN2CCC(Cc3ccccc3)CC2)cc1,25µM*,?,45µM*,?,0%
Cc1ccc(N=Cc2cccc(O)c2O)c(C)c1,35µM*,-32%,?,16µM*,32µM*
CC(=O)Nc1ccc(NC(=O)CCS(=O)(=O)c2ccc3c(c2)CC(=O)N3C)cc1,-3%,-1%,-3%[59 µM],18%,nt
COc1ccc(NS(=O)(=O)c2ccc(NC(=S)NC(=O)c3ccc(Br)cc3)cc2)nn1,?,?,18µM*,-33%,-9%
CCOc1ccc(OCCC(=O)OCC(=O)Nc2ccc3c(c2)OCO3)cc1,-35%,-38%,45µM*,-20%,-1%
S=c1[nH]nc(-c2ccccc2Cl)n1/N=C/C=C/c1ccco1,16µM*,?,1.1µM*,-25%,-7%
CCCCCOc1ccc(/C=c2\sc3nc(=O)c(-c4ccccc4)nn3c2=O)cc1OC,-4%,-5%,-9%[59 µM],2%,-1%
CC1=NN(c2ccc(C)cc2)C(=O)/C1=C/c1ccc(-c2cc([N+](=O)[O-])ccc2O)o1,32µM*,2%,nt,32µM*,32µM*
Nc1ccc(C2=Nc3cccc4cccc(c34)N2)cc1,-23%,50µM*,?,25%,-12%
N#Cc1nc(N)nc(N2CCCCC2)n1,-12%[57.1 µM],nt,nt,14%[57 µM],nt
Cc1ccc(N(Cc2cccs2)C(=O)c2ccco2)cc1,0%,-4%,-7%[59 µM],64%,nt
CCCCOc1ccc(C(=O)Nc2ccc(CN3CCOCC3)cc2)cc1,3%,6%,4%[59 µM],30%,3%
Cc1ccc(C)c(N2CCN(c3cc(C)nc4c(-c5ccc(Cl)cc5)c(C)nn34)CC2)c1,6%,0%,53%[59 µM],52%,nt
Cc1cc(-n2c(C)nc3ccccc3c2=O)ccc1NC(=O)c1ccc(C)c([N+](=O)[O-])c1,-16%,?,3%[59 µM],19%,nt
COc1ccccc1C(CNC(=O)c1ccc(-c2ccccc2Cl)o1)N1CCCC1 (stereo unspecified),?,-36%,14%[0.501 µM],2%,-1%
COc1cccc(-c2nc(N(C)Cc3ccco3)c3ccccc3n2)c1,nt,nt,1%[0.501 µM],nt,nt
C/C(=N/Nc1nc(-c2ccccc2)cc(-c2ccccc2)n1)c1ccc(N)cc1,nt,?,11µM*,nt,-16%
